Only a selection was taken, and hits are over-represented in it overall.
CHX counter – counter-screen hit for Shiga toxin inhibitors, cycloheximide; cell reporter, cycloheximide protein synthesis inhibition counterscreen; max response, %; 300,000 tested, 12% active; AID 2314; in the data active = max response mostly above about 13%, no sharp cut-off; inactive = mostly below about 14%; note: read at 38.3 µM for the half of the compounds with a filed dose; 0% is about no effect
LmPK inhibitor – blocks Leishmania mexicana pyruvate kinase activity; Q27686; purified LmPK, Kinase-Glo ATP luminescence, 1 h; Potency, µM (highest dose often 57.5 µM), for inactives: at the highest dose activity change, negative = inhibition, hits mostly inhibitors; 290,000 tested, 0.37% active; AID 1721; note: potency is the fitted concentration of half-maximal effect; % is set by controls: 0 for no effect and ±100 for the full control effect
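Pyruvate kinase activity monitored as ATP production (luciferase luminescence). Conditions: 0.1 nM enzyme, 0.5 mM PEP, 0.1 mM ADP, 1 h, RT; normalized against uninhibited and no-enzyme wells.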
RE007 growth inh – less growth of the S. pombe RE007 Vpr strain; S. pombe RE007 Vpr strain, BacTiter-Glo ATP luminescence, 24 h; Potency, µM (doses to about 92.2 µM), for inactives: at the top dose activity change, negative = less growth, usual class: inhibitors; 360,000 tested, 0.21% active; AID 651644; active = well fitted falling curve with a large enough effect; inconclusive = small, poorly fitted or top-dose-only effect; inactive = no such curve, though single readings can be large or run the other way; note: potency is the fitted concentration of half-maximal effect; % is set by controls: 0 for no effect and ±100 for the full control effect; nearly all actives have a fitted effect of over 50% in size
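Fission yeast strain RE007, carrying one chromosomally integrated HIV-1 vpr copy, was seeded at OD 0.01 in PMG+AL medium with 23 nL pinned compound. After 24 h at 30 °C and 99% humidity, viability was read by BacTiter-Glo luminescence.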
Giardia FBPA inh – inhibitors of Giardia lamblia fructose-1,6-bisphosphate aldolase; purified Giardia FBPA; Potency, µM (series often up to 59.6 µM), inactives show at the top dose activity, negative = inhibition, most hits filed as inhibitors; 290,000 tested, 0.71% active; note: potency is the fitted concentration of half-maximal effect; % is set by controls: 0 for no effect and ±100 for the full control effect; nearly all actives have a fitted effect of over 55% in size
Target sequence (A8B2U2 whole entry, looked up): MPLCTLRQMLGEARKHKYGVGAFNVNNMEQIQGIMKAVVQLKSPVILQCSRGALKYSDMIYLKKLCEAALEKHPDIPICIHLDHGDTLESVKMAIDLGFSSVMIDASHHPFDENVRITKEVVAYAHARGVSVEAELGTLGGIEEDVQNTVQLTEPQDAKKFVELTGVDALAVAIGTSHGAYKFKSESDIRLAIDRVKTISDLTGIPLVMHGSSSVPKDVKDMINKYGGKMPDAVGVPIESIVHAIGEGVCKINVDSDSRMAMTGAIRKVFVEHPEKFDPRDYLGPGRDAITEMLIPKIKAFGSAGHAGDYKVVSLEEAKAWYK
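40 nM FBPA preincubated 10 min at RT with compound (up to 57.5 uM final), then substrate plus GAPDH/TPI/NAD/arsenate coupling and diaphorase/resazurin added. Fluorescence read after 20 min at RT, 525/598 nm.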
Shiga inhibitor – Shiga toxin inhibition. AID 2315. inhibition, % at 38.7 µM. 290,000 tested, 9.2% active. Vero cells, Shiga toxin protein synthesis inhibition reporter; in the data active = inhibition mostly above about 28%, no sharp cut-off; inactive = mostly below about 43%; note: 0% is about no effect
Tb PYK inh – blocks Trypanosoma brucei pyruvate kinase | TbPYK enzyme, Kinase-Glo Plus ATP luminescence, 45 min | 410,000 tested, 0.12% active | Q57TT1 | Potency, µM (series often up to 76.8 µM), without a hit: at the highest dose activity, negative = inhibition, actives largely listed as inhibitors; note: potency is the fitted concentration of half-maximal effect; % is set by controls: 0 for no effect and ±100 for the full control effect; nearly all actives have a fitted effect of over 50% in size
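Glycolytic pyruvate kinase of T. brucei was incubated with substrate, test compound and 130 uM ADP for 45 minutes at room temperature. Luminescent Kinase-Glo Plus signal was measured after 10 minutes.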
The depositor's hits bear a star; ? = inconclusive; nt = no result given; ! = not active in a repeat. Unless noted, calls come from the whole dose curve; as a rule, active = well fitted curve in the direction sought with a large enough effect; inconclusive = small, poorly fitted or top-dose-only effect, or another doubt; inactive = no such curve, though single readings can be large; an effect the other way counts as inactive or inconclusive.

SMILES	CHX counter	LmPK inhibitor	RE007 growth inh	Giardia FBPA inh	Shiga inhibitor	Tb PYK inh
Cc1ccc(CNC(=O)CSCc2nc(-c3cccc(C)c3)oc2C)cc1	nt	nt	nt	nt	nt	-3.4%
CN1C(=O)c2ccc(NC(=O)CSc3ccccc3)cc2C1=O	27.5*	5.2%	-17.0%	1.4%	32.0	0.1%
COc1ccc(CCN(Cc2cccs2)S(=O)(=O)c2ccc(C(=O)O)cc2)cc1OC	-2.5	3.4%	2.2%	29.4%	-5.7	2.7%
COc1ccc(N=N/C(=C\O)C(=O)c2cccs2)cc1	39.1*	-0.7%	38.0%	0.0%	58.0*	-4.8%
CN(c1cccc(NC(=O)COc2ccccc2)c1)S(C)(=O)=O	43.2*	0.6%	1.6%	-2.8%	75.0*	0.0%
COc1ccc2[nH]c(=O)c(-c3noc(-c4ccccc4)n3)cc2c1	66.4*	2.1%	-0.9%	-2.8%	105.8*	1.0%
CC(CN(C)Cc1ccccc1)OC(=O)c1ccccc1F (centres undefined)	0.3	-3.0%	18.1%	-21.8%	-8.9	17.1%
CCOC(=O)CSc1nc2sc3c(c2c(=O)n1Cc1ccccc1)CCC(C(C)(C)C)C3 (centres undefined)	nt	nt	nt	nt	nt	-0.8%
COc1ccc(C(=O)/C=C/Nc2ccc([N+](=O)[O-])cc2C)cc1OC	5.1	-3.1%	-0.4%	1.9%	13.9	-4.9%
O=C(NCc1ccco1)c1cnc2ccccn2c1=O	1.5	0.6%	1.8%	-1.5%	-5.7	-4.8%
N/C(=N\OC(=O)c1cccc(F)c1)c1ccccn1	0.5	?	?	nt	16.6	-8.9%
O=C(Cc1ccc(-c2ccccc2)cc1)Nc1ccccc1	21.5*	-4.8%	8.7%	14.3%	21.4	-1.4%
O=S(=O)(Nc1cc(Sc2ncn[nH]2)c(O)c2ccccc12)c1ccccc1	-7.2	14.1µM*	?	1.99µM*	13.2	?
COc1ccc(-c2nc3cc(C)ccn3c2NCc2ccc3c(c2)OCO3)cc1	27.2*	1.4%	-22.0%	-9.1%	133.4*	0.2%
O=c1c2ccccc2n(Cc2ccccc2Cl)c(=O)n1CCc1ccccc1	nt	nt	nt	nt	nt	-3.6%
O=C(CSc1nccn1Cc1ccco1)Nc1ccccc1	31.8*	-2.2%	-3.1%	nt	41.1*	8.8%
CC(C)OC(=O)c1cccc2c1C(=O)c1ccccc1-2	37.9*	-0.9%	-18.5%	-4.8%	73.7*	1.8%
Cc1csc2ncc(C(=O)Nc3ccccc3F)c(=O)n12	24.4*	-8.5%	-14.4%	5.1%	31.2	1.6%
O=C(Nc1cccnc1)c1cc(-c2cc(Cl)ccc2O)n[nH]1	38.9*	5.1%	4.5%	-0.5%	91.1*	-7.3%
Cc1cc(C)cc(NC(=O)C2CCN(S(=O)(=O)c3cccc(-c4noc(C)n4)c3)CC2)c1	nt	nt	nt	nt	nt	0.6%
O=C1CC(c2ccc(F)cc2)Cc2nc(N3CCc4ccccc43)ncc21 (centres undefined)	2.9	-3.0%	nt	-2.8%	22.0	nt
O=C(O)CCCNC(=O)Nc1ccccc1	-5.4	2.4%	-9.3%	0.5%	-13.9	-16.8%
CCOC(=O)CN1C(=O)S/C(=C/C=C/c2ccc(N(C)C)cc2)C1=O	30.1*	-8.6%	-2.1%	0.7%	15.2	-6.8%
COc1ccc(C(=O)c2c(N)c(-c3nc(-c4ccc(OC)cc4)cs3)c3ccccn23)cc1	nt	nt	nt	nt	nt	2.1%
O=C(Nc1ccccc1)Nc1ccc(C(=O)N2CCCC2)cc1	19.0*	15.8µM*	-57.3%	-5.6%	44.5*	?
SMILES	CHX counter	LmPK inhibitor	RE007 growth inh	Giardia FBPA inh	Shiga inhibitor	Tb PYK inh
CC1CN(C(=O)N2CCC(C(=O)NCc3ccco3)CC2)c2ccccc2O1 (centres undefined)	nt	nt	nt	nt	nt	-1.4%
COCCNC(=O)Cc1c(C)c2cc3c(cc2oc1=O)OC(C)(C)CC3	14.1*	-1.4%	-0.7%	-1.8%	21.5	-2.5%
CCC(C)c1ccc(NC(=O)NCc2cccnc2)cc1 (centres undefined)	26.2*	-8.5%	5.2%	-7.3%	13.9	1.5%
CCc1ccc(C(=O)c2cn(CC(=O)NCc3ccc(C)cc3)c3nc(C)ccc3c2=O)cc1	nt	nt	nt	nt	nt	-0.2%
O=C1C2C(c3cccc(/C=C/c4ccccc4)c3)CC=CC2C(c2ccc(C(F)(F)F)cc2)N1Cc1ccccc1 (centres undefined)	16.8	2.8%	18.4%	1.3%	53.8*!	1.6%
O=C(Nc1nnc(C2=COCCO2)o1)c1ccc(Br)cc1	-3.0	2.4%	nt	nt	-24.3	nt

High-throughput results deposited in PubChem by National Center for Advancing Translational Sciences (NCATS).
